# Experimental data from PubChem BioAssay (NCI).
# About 83,000 compounds went through this panel and 20% of them were active in at least one assay; those are over-represented in the sample as a whole.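 Single-concentration screen, 48 h exposure, 96-well plates. Endpoint: percent growth. Below 10 = active.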 A number with no mark means an inactive call. Calls of active or inactive are those of the source.
# What was measured:
# Assay in all cases: NCI-60 one-dose screen, 48 h (100 = growth as untreated, 0 = no growth, -100 = all killed)
# Conditions in all cases: 10 µM unless noted
# [1] = system: HT29 colon
# [2] = system: SNB-75 CNS
# [3] = system: SNB-19 CNS
# [4] = system: U251 CNS
# [5] = system: PC-3 prostate
# [6] = system: SK-MEL-5 melanoma
# [7] = system: UACC-62 melanoma
# [8] = system: SK-MEL-28 melanoma
# [9] = system: SK-MEL-2 melanoma
# [10] = system: EKVX NSCLC
# [11] = system: SN12C renal
# [12] = system: UO-31 renal
# [13] = system: TK-10 renal
# [14] = system: ACHN renal
# [15] = system: CAKI-1 renal
# [16] = system: A498 renal
# [17] = system: CCRF-CEM leukemia
# [18] = system: MOLT-4 leukemia
# [19] = system: SR leukemia
# [20] = system: LOX IMVI melanoma
Compound,growth [1],growth [2],growth [3],growth [4],growth [5],growth [6],growth [7],growth [8],growth [9],growth [10],growth [11],growth [12],growth [13],growth [14],growth [15],growth [16],growth [17],growth [18],growth [19],growth [20]
O=C(C(=O)N1CCOCC1)c1ccc(OC2OC(CO)C(O)C(O)C2O)cc1 (configuration not stated),100%,89.5%,102%,105%,110%,108%,103%,105%,96.2%,104%,106%,102%,101%,97.9%,98.5%,104%,107%,90.3%,102%,
Cc1ccc2c(c1)C(=O)/C(=C/c1ncc([N+](=O)[O-])n1C)O2,-19.8% (active),73.8%,11.8%,-19% (active),-2.93% (active),-38.5% (active),-13% (active),-17.2% (active),,,-15.3% (active),-39.7% (active),-29.8% (active),5.3% (active),-32.1% (active),76.4%,0.686% (active),-2.13% (active),11%,-3.36% (active)
CCC(C)CC(C)C(=O)c1c(O)ccn(O)c1=O (configuration not stated),97.3%,49.3%,18.6%,11.1%,24.5%,25.3%,3.01% (active),29%,41.9%,,21.2%,6.43% (active),,16.6%,40.3%,115%,15.8%,9.61% (active),22.9%,6.78% (active)
O=C(C(=O)N1CCCCC1)c1ccc(OC2OC(CO)C(O)C(O)C2O)cc1 (configuration not stated),100%,91.9%,96.8%,96.4%,97.3%,105%,97.9%,104%,99.4%,111%,98.9%,105%,107%,107%,94.4%,126%,97.7%,87.7%,101%,
O=C(NN(C(=O)c1ccccc1)c1cccs1)c1ccccc1,98.5%,90.7%,100%,111%,83.4%,101%,88.1%,115%,,112%,97.1%,66.1%,91.7%,104%,110%,,93.8%,107%,100%,93.7%
Oc1ccc(Cc2ccc(O)c(C3CC(c4ccc(Cl)cc4)=NN3)c2)cc1C1CC(c2ccc(Cl)cc2)=NN1 (configuration not stated),51%,36.1%,29.4%,12.7%,23.8%,24.4%,36.3%,57.7%,-10.8% (active),-6.4% (active),24.9%,-22.4% (active),21%,16.5%,-49.4% (active),33.8%,8.95% (active),-5.34% (active),3.43% (active),
Cn1c(N)c(N=O)c(=O)[nH]c1=O,98.8%,97%,105%,95.9%,98.7%,102%,103%,,97.8%,98%,101%,82.5%,101%,100%,108%,111%,91.1%,96.3%,97.6%,102%
Nc1nc(SCc2ccccc2Cl)c(-c2ccccc2)c(SCc2ccccc2Cl)n1,64.3%,107%,116%,86.9%,76.3%,109%,99.6%,101%,120%,,104%,69.9%,97.7%,,79.6%,67.6%,78.4%,90.9%,96.3%,84.7%
COc1ccc2[nH]cc(/C=C3/C(=O)Nc4ccc(Cl)cc43)c2c1,17.5%,-1.24% (active),70.7%,38%,64.6%,55.2%,51.8%,81.1%,,46.2%,76.6%,65.7%,22.2%,,,67.7%,44.3%,39.9%,2.51% (active),17.7%
COc1cc2c(c(OC)c1OC)-c1ccc(NN(C(=O)c3ccccc3)C(=O)c3ccccc3)c(=O)cc1[C@@H](NC(C)=O)CC2 (tested in a mixture with another compound),6.31% (active),27.7%,49.1%,24.8%,40.9%,20.2%,59.6%,52.9%,10.4%,30.8%,64.8%,62.3%,40.8%,63%,-2.24% (active),15.1%,41.9%,22.8%,18.1%,
COc1cc(C2NC(c3ccc(Cl)cc3)C(C)/C(=N/NC(N)=S)C2C)cc(OC)c1OC (configuration not stated),64.7%,81%,78.2%,73.4%,73.8%,79.4%,94%,108%,83.6%,107%,94.7%,76.7%,103%,93.2%,51.1%,129%,89.8%,70.7%,98.6%,
COc1ccc2c(c1)nc(N)c1c3cc(C)c(C)cc3cn21,37.9%,92.8%,77.5%,53.9%,90.3%,58.8%,44%,,84.4%,72%,84.1%,59.6%,108%,71.4%,,79.7%,70.9%,69.2%,,75.4%
Fc1ccc(-c2nnc(-c3c(-c4ccc(F)cc4)nc4ncccn34)o2)cc1,93.2%,102%,107%,107%,104%,95.4%,100%,101%,,108%,104%,77.8%,111%,97.8%,100%,69.8%,96.7%,83.4%,90.8%,96.4%
C=C(C)[C@@H]1C/C=C(/C=O)CC[C@@H]2O[C@@]2(C)CC/C=C(\C)CC1,127%,87.1%,110%,104%,63.3%,101%,92.3%,118%,,69.8%,116%,122%,114%,100%,8.5% (active),124%,137%,133%,125%,93.3%
COc1ccc(-c2cnnn2-c2cc(OC)c3c(c2)OCO3)cc1,1.26% (active),23.1%,39.4%,3.74% (active),4.25% (active),18.1%,26.8%,,,,36.8%,50%,40%,38.8%,29.6%,,0.869% (active),4.11% (active),-30.4% (active),17.8%
Cc1ccc(C(=O)Nc2ccc(Cl)cc2C(=O)NCc2ccccc2)cc1,23.3%,67.3%,92.8%,81.5%,76.6%,78.4%,70.7%,83.7%,,80.3%,97.7%,76.5%,105%,86.4%,77.7%,79.2%,73.9%,51.4%,37.1%,79.2%
OC(CCC(O)(c1ccccc1)c1ccccc1)(c1ccccc1)c1ccccc1,78.4%,83.9%,106%,87.7%,24.4%,90.6%,62.2%,,97.5%,58.8%,88%,74.7%,107%,100%,44.4%,60.2%,33.5%,18.5%,79.6%,71.4%
